In the library only some 2% were active in any assay of this set; here they are far more common.
EWS-Fli inh – inhibitors of EWS/Fli oncoprotein transcriptional activity. A673 NR0B1-luciferase reporter, viability-normalised. inhibition, % at 12.6 µM. actives 0.67% (n = 350,000). AID 651661;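 active = mean inhibition of at least 50% after viability correction, with every replicate also passing that limit; inconclusive = mean reaches 50% but only one of two replicates passes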;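 also: firefly luciferase signal divided by Alamar Blue viability fluorescence both relative to DMSO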
KKLEB tox – reduces viability of KKLEB cystic fibrosis airway cells; actives 0.36% (n = 360,000); KKLEB CF airway cells viability, ATPlite luminescence, overnight; active compounds read low; cells stimulated with P. aeruginosa culture filtrate; AID 602141; activity change (cytotoxicity), % at 5 µM;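 active = corrected activity change at or below -50% at 5 µM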
Shn3 inh set2 – inhibitors of Schnurri-3 3'UTR reporter in osteoblasts | AID 588674 | inhibition, % at 12.5 µM | actives 0.52% (n = 360,000) | Clone20 osteoblast Shn3 3'UTR firefly luciferase, 24 h;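 active = mean inhibition of at least 75% with every replicate also reaching 75%; inconclusive = mean inhibition at least 75% but some replicate below; inactive = mean inhibition below 75%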;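 also: 0% = median of neutral control wells and 100% = pilot-screen positive control compound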
PAX8 reporter – inhibitors of PAX8 transcriptional activity in RMG-I cells; actives 1.2% (n = 360,000); RMG-I TPO-luciferase reporter, SteadyGlo, 24 h; inhibition, % at 12.6 µM;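 active = mean replicate inhibition at least 60% with every replicate also reaching 60%; inconclusive = only one of the two criteria is met; inactive = mean below 60% and not all replicates reaching 60%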;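 also: luciferase light reporting Pax8 driven TPO promoter activity; plate controls were median of neutral control wells for no effect and mitoxantrone controls for full effect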
LGR2 inh – blocks bursicon-induced cAMP signaling via Drosophila LGR2 | actives 0.35% (n = 380,000) | inhibition, % at 9.99 µM | HEK293 LGR2, CRE-luciferase, bursicon-stimulated, 4 h | AID 720647;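 active = drop in luminescence signal, shown as inhibition above about 50% in the replicate tests, limit read from the data, passing the limit was not always enough; inconclusive = probably only some replicates passing the limit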;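 also: agonist challenge used bursicon conditioned medium at about half maximal strength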
CF NFkB inh – cystic fibrosis NF-kB activation inhibition | KKLEB NF-kB-GFP reporter, PAF-induced, GFP fluorescence overnight | inhibition, % at 5 µM | actives 0.86% (n = 360,000);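 active = at least 50% inhibition at 5 µM, scaled per plate between neutral and stimulator controls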;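 also: PAF is a Pseudomonas aeruginosa culture filtrate used as stimulus; plate controls were PAF-stimulated DMSO wells for no effect and unstimulated DMSO wells for full effect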
Numbers without * were called inactive; ? = inconclusive; · = no result given.

SMILES	EWS-Fli inh	KKLEB tox	Shn3 inh set2	PAX8 reporter	LGR2 inh	CF NFkB inh
C[C@@H]1CCCCO[C@H](CN(C)S(=O)(=O)c2ccc(Cl)cc2)[C@H](C)CN([C@H](C)CO)C(=O)c2cc(N(C)C)ccc2O1	9	·	·	68*	-6	·
O=C(Cc1ccccn1)NCC[C@@H]1CC[C@H](NC(=O)Nc2ccc(C(F)(F)F)cc2)[C@@H](CO)O1	-11	·	·	85*	1	·
COc1ccc(S(=O)(=O)Nc2ccc3c(c2)CC(=O)N([C@@H](C)CO)C[C@@H](C)[C@@H](CN(C)Cc2ccc(-c4ccccc4)cc2)O3)cc1	23	·	·	85*	5	·
N#C[C@H]1[C@H](c2ccc(C#CC3CCCCC3)cc2)[C@@H](CO)N1C(=O)Cc1ccccn1	4	·	·	18	-5	·
CC12CCC(C(=O)N/N=C/c3ccc(O)cc3O)(OC1=O)C2(C)C (stereo unspecified)	5	-7	89*	23	0	10
Cc1noc(C)c1NC(=O)N(C)C[C@@H]1OCCCC[C@H](C)Oc2ccc(NC(=O)c3ccccc3)cc2C(=O)N([C@H](C)CO)C[C@@H]1C	-2	·	·	2	5	·
COc1ccc(NC(=O)N2CCCCN3[C@@H](CO)[C@@H](c4ccc(C5=CCCC5)cc4)[C@@H]3C2)cc1	4	·	·	82*	·	·
O=C(Cc1ccccn1)NCC[C@@H]1CC[C@@H](NC(=O)Nc2ccc(C(F)(F)F)cc2)[C@@H](CO)O1	-14	·	·	69*	16	·
CCN(CC)CCOC(=O)C(c1ccccc1)C1CCCCC1 (stereo unspecified)	20	2	1	-10	2	14
Cc1[nH][nH]c(=O)c1C(c1c(C)[nH][nH]c1=O)c1cn(Cc2ccccc2Cl)c2ccccc12	·	-37	5	17	-16	68*
COc1ccc(CNC(=O)C[C@@H]2CC[C@@H](NC(=O)c3cccc(F)c3)[C@@H](CO)O2)cc1	-2	·	·	-8	8	·
C=CCNC(=O)[C@@H]1[C@H]2C(=O)O[C@H](c3ccccc3)[C@H](c3ccccc3)N2[C@H](c2ccc(O)cc2)[C@@]12C(=O)Nc1ccc(C#CC3=CCCCC3)cc12	1	·	·	2	·	·
CCCCn1c2c(c(=N)c3ccccc31)CCC2	20	2	·	33	-2	-9
CCNC(=O)C[C@H]1CC[C@H]2[C@@H](COc3ccc(NC(=O)c4ccc(C#N)cc4)cc3C(=O)N2C)O1	-3	·	·	0	-8	·
COc1ccc(S(=O)(=O)N(C)C[C@H]2Oc3ccc(NC(=O)Nc4ccc(C(F)(F)F)cc4)cc3C(=O)N([C@H](C)CO)C[C@@H]2C)cc1	1	-15	57	94*	-6	23
C[C@H]1CCCCO[C@@H](CN(C)Cc2ccc3c(c2)OCO3)[C@@H](C)CN([C@@H](C)CO)C(=O)c2cc(NC(=O)Nc3ccc(C(F)(F)F)cc3)ccc2O1	-5	·	·	-18	22	·
CN(C[C@@H]1N[C@@H](CO)[C@@H]1c1ccc(C2=CCCC2)cc1)S(C)(=O)=O	-3	·	·	1	0	·
Cc1cc(C(=O)Nc2cnc3ccccc3c2)ccc1[N+](=O)[O-]	-74	6	-45	-117	-19	-16
C[C@@H]1CN([C@@H](C)CO)C(=O)Cc2cc(NC(=O)Nc3ccc(C(F)(F)F)cc3)ccc2O[C@H]1CN(C)Cc1ccc2c(c1)OCO2	14	·	·	80*	3	·
COc1ccc(C(=O)NNC(=O)c2cccc(S(=O)(=O)N3CCOCC3)c2)cc1	-16	12	96*	-14	-19	-4
Cc1cccc(C(C#N)c2nc3ccccc3nc2C(F)(F)F)c1 (stereo unspecified)	·	-8	8	·	·	13
CC(=O)c1sc2c(c1OC(=O)c1ccc(Cl)cc1)c(=O)n(-c1ccccc1)c(=S)n2-c1ccccc1	4	15	11	-4	-5	24
C[C@H](CO)N1C[C@H](C)[C@H](CN(C)Cc2ccccc2)OCc2ccccc2-c2ccccc2C1=O	70*	·	·	·	0	·
Nc1ccc(-c2nc3ccc(C(=O)O)cc3s2)cc1	84*	3	69	103*	102*	8
CCOCCOC(=O)C(C)Oc1ccc(Oc2ncc(Cl)cc2Cl)cc1 (stereo unspecified)	4	3	4	71*	7	10
SMILES	EWS-Fli inh	KKLEB tox	Shn3 inh set2	PAX8 reporter	LGR2 inh	CF NFkB inh
COc1ccc(S(=O)(=O)N(C)C[C@H]2Oc3ccc(NC(=O)Nc4ccc(C(F)(F)F)cc4)cc3CC(=O)N([C@H](C)CO)C[C@@H]2C)cc1	-8	·	·	79*	-4	·
O=C(COC(=O)c1ccc([N+](=O)[O-])o1)Nc1cccc(S(=O)(=O)N2CCCCC2)c1	-2	6	-10	7	35	11
O=C(Nc1ccccc1)C(=O)Nc1ccccn1	·	6	-38	·	65*	10
COC(=O)c1ccccc1NC(=O)CSc1nc(-c2ccco2)cc(C(F)(F)F)n1	51*	-16	-3	·	8	35
COc1ccccc1S(=O)(=O)N(C)C[C@H]1Oc2cc(C#CCC(C)C)ccc2S(=O)(=O)N([C@H](C)CO)C[C@@H]1C	19	·	·	·	10	·
N/C(=N\OC(=O)c1ccc(Cl)cc1)c1ccccn1	·	-23	29	·	90*	-9
COc1ccc(C(CCNCc2ccc(OC(C)C)cc2)c2ccccc2OC)cc1 (stereo unspecified)	58*	-26	89*	15	0	7
C[C@H](CO)N1C[C@H](C)[C@@H](CN(C)C(=O)Nc2ccc(F)cc2)OCCCC[C@H](C)Oc2ccc(NS(=O)(=O)c3ccc(F)cc3)cc2C1=O	5	·	·	9	5	·
C[C@H](CO)N1C[C@H](C)[C@@H](CN(C)S(=O)(=O)c2ccccc2)Oc2ccc(NC(=O)Nc3ccc(C(F)(F)F)cc3)cc2CC1=O	37	·	·	56	7	·
O=C(C[C@@H]1CC[C@H]2[C@@H](COC[C@@H](O)CN2Cc2ccc(Oc3ccccc3)cc2)O1)N1CCc2ccccc2C1	44	·	·	80*	·	·
C[C@@H]1CN([C@@H](C)CO)C(=O)c2cc(NC(=O)Cc3ccccc3)ccc2O[C@@H](C)CCCCO[C@H]1CN(C)Cc1ccc(C(=O)O)cc1	4	·	·	-7	6	·
O=C1CNC[C@@H]2[C@H](c3ccc(C4=CCCCC4)cc3)[C@H](CO)N12	7	·	·	-8	-2	·
C[C@@H]1CCCCO[C@H](CN(C)Cc2ccncc2)[C@H](C)CN([C@@H](C)CO)C(=O)c2cc(NC(=O)c3ccccc3)ccc2O1	58*	·	·	70*	-6	·

From PubChem
